Compounds without any hit were thinned out: in the full panel of roughly 83,000, 20% have a hit.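 In brief: 96-well plates, 48 h treatment, single concentration, percent growth endpoint.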 Values without a mark were called inactive. The source made the active and inactive calls. Rule for the calls: active = growth percent below 10; inactive = the rest.

From PubChem BioAssay (NCI) come the findings set out here.

Among the test systems are HCT-15 colon; HT29 colon; SNB-75 CNS; SNB-19 CNS; U251 CNS; PC-3 prostate; SK-MEL-5 melanoma; UACC-62 melanoma; LOX IMVI melanoma; SK-MEL-28 melanoma; EKVX NSCLC; SN12C renal; UO-31 renal; TK-10 renal; ACHN renal; CAKI-1 renal; A498 renal; CCRF-CEM leukemia; MOLT-4 leukemia.
Assay in all cases: NCI-60 one-dose screen, 48 h (100 = growth as untreated, 0 = no growth, -100 = all killed)
What all share (details): 10 µM unless noted

With `Cc1nn(-c2ccccc2)c2c1N=c1s/c(=C\c3cn(-c4ccccc4)nc3-c3ccc(Cl)cc3)c(=O)n1C(C)N2` (configuration not stated), the growth in the assay with HCT-15 colon was 85.8%; in the assay on HT29 colon, 94.3%; in the assay with SNB-75 CNS it was 86.4%; with SNB-19 CNS it was 98.9%; with U251 CNS, 85.2%; in the assay with PC-3 prostate, 82.4%. Moreover, the growth with SK-MEL-5 melanoma is 85%; in the assay on UACC-62 melanoma, 106%; with LOX IMVI melanoma, 87.6%; with SK-MEL-28 melanoma, 118%; in the assay with EKVX NSCLC it was 84.8%; in the assay on SN12C renal, 91.5%. Besides, the growth in the assay on UO-31 renal was 70.1%; in the assay on TK-10 renal it was 152%; in the assay on ACHN renal it was 83.7%; in the assay with CAKI-1 renal, 83.6%; in the assay with A498 renal, 123%; in the assay with CCRF-CEM leukemia, 110%. Moreover, the growth in the assay with MOLT-4 leukemia was 95.3%.
For `O=C(COc1cccc(/C=C2\Cc3ccc(Cl)cc3C2=O)c1)Nc1nccs1`, the growth with HCT-15 colon was 91.9%; with HT29 colon, 102%; in the assay with SNB-75 CNS it was 76.6%; with SNB-19 CNS, 85.9%; in the assay on U251 CNS, 96.7%; in the assay on PC-3 prostate, 88%. Also, the growth in the assay on SK-MEL-5 melanoma was 93.1%; with UACC-62 melanoma, 84.2%; in the assay with LOX IMVI melanoma it was 78%; in the assay on SK-MEL-28 melanoma, 124%; with EKVX NSCLC it was 98.1%; in the assay with SN12C renal it was 89.3%. The growth with UO-31 renal is -68% (active); in the assay on TK-10 renal, 142%; in the assay on ACHN renal, 91.8%; in the assay on CAKI-1 renal, 78.2%; in the assay with A498 renal it was 98.3%; in the assay with CCRF-CEM leukemia, 77.1%. The growth in the assay with MOLT-4 leukemia is 37.3%.
On to `O=C1C=CC2(NN=C(c3ccccc3)N2c2cccc(Cl)c2)C(Cl)=C1` (configuration not stated), for which the growth in the assay with HCT-15 colon was 79.6%; in the assay with HT29 colon it was 87.8%; in the assay on SNB-75 CNS it was 82%; in the assay with SNB-19 CNS it was 94.3%; in the assay on U251 CNS it was 84.6%; with PC-3 prostate, 58.3%. The growth in the assay with SK-MEL-5 melanoma was 91.8%; in the assay on UACC-62 melanoma it was 44.3%; in the assay with LOX IMVI melanoma it was 71.2%; in the assay with SK-MEL-28 melanoma, 111%; in the assay with EKVX NSCLC, 67.5%; in the assay with SN12C renal, 84.4%. Also, the growth in the assay with UO-31 renal was 51.5%; in the assay with TK-10 renal, 100%; in the assay on ACHN renal, 63.7%; with CAKI-1 renal, 79.8%; with A498 renal it was 83.4%; with CCRF-CEM leukemia it was 41.6%. In the assay on MOLT-4 leukemia, the growth is 39.2%.
As to `C=CC(=O)N1CCC(Oc2cc3c(Nc4ccc(Cl)c(Cl)c4F)ncnc3cc2OC)CC1`, the growth is 21.2% in the assay with HCT-15 colon; -16.4% (active) with HT29 colon; -18.4% (active) with SNB-75 CNS; 32.4% with SNB-19 CNS; 32.8% in the assay with U251 CNS; 14.2% in the assay with PC-3 prostate. The growth with SK-MEL-5 melanoma was 18.7%; with UACC-62 melanoma, 20.7%; in the assay on LOX IMVI melanoma it was -66.1% (active); in the assay on SK-MEL-28 melanoma, 63.3%; in the assay with EKVX NSCLC, 18.7%; in the assay with SN12C renal, 15.8%. The growth in the assay on UO-31 renal was -31.6% (active); in the assay with TK-10 renal it was -7.41% (active); in the assay on ACHN renal, -3.88% (active); in the assay on CAKI-1 renal, -34.2% (active); in the assay with A498 renal, -69.8% (active); with CCRF-CEM leukemia, 20.9%. Besides, the growth in the assay on MOLT-4 leukemia is -10.5% (active).
As to `Cc1cccc(C)c1N1C(c2ccccc2)=NNC12C=CC(=O)c1c(O)cccc12` (configuration not stated), the growth is 32.8% in the assay on HCT-15 colon; 89.4% in the assay on HT29 colon; 96.7% in the assay on SNB-75 CNS; 69.7% in the assay with SNB-19 CNS; 40.9% with U251 CNS; 38.8% in the assay on PC-3 prostate. Besides, the growth in the assay with SK-MEL-5 melanoma is -37.2% (active); in the assay on UACC-62 melanoma, 24.5%; with LOX IMVI melanoma, 7.95% (active); in the assay on SK-MEL-28 melanoma it was 110%; with EKVX NSCLC it was 91.3%; in the assay on SN12C renal, 72.5%. In addition, the growth is 48.4% in the assay on UO-31 renal; 111% in the assay on TK-10 renal; 88.6% with ACHN renal; 101% with CAKI-1 renal; 109% in the assay on A498 renal; 95.9% with CCRF-CEM leukemia. In the assay on MOLT-4 leukemia, the growth is 76.9%.
In the case of `COc1cc2nc(Nc3cccc(Cl)c3)nc(N)c2cc1OC`, the growth was 6.41% (active) in the assay with HCT-15 colon; 6.72% (active) with HT29 colon; 94.5% in the assay on SNB-75 CNS; 106% in the assay with SNB-19 CNS; 66.4% with U251 CNS; 53.9% with PC-3 prostate. The growth in the assay on SK-MEL-5 melanoma is 64.5%; with UACC-62 melanoma, 96.3%; in the assay with LOX IMVI melanoma it was 59.8%; in the assay on SK-MEL-28 melanoma it was 83.8%; in the assay with EKVX NSCLC, 111%; with SN12C renal, 79.3%. Further, the growth was 75.3% in the assay on UO-31 renal; 91.9% in the assay on TK-10 renal; 95.8% with ACHN renal; 146% with CAKI-1 renal; 63.5% in the assay on A498 renal; -81.3% (active) in the assay with CCRF-CEM leukemia. Besides, in the assay with MOLT-4 leukemia, the growth was 53.7%.
As to `S=C(NCc1ccc2c(c1)OCO2)N1CCN(c2ncnc3c2oc2ccccc23)CC1`, the growth in the assay on HCT-15 colon was 37.1%; with HT29 colon, 28.9%; in the assay on SNB-75 CNS it was 37.6%; in the assay on SNB-19 CNS, 49.1%; in the assay on U251 CNS, 41.3%; in the assay with PC-3 prostate, 27.3%. For the same compound, the growth is -46% (active) in the assay with SK-MEL-5 melanoma; 31% in the assay on UACC-62 melanoma; 44.6% in the assay on LOX IMVI melanoma; 52.9% in the assay with SK-MEL-28 melanoma; 38.8% in the assay with EKVX NSCLC; 50.8% with SN12C renal. Further, the growth in the assay with UO-31 renal is 11.9%; in the assay on TK-10 renal, -3% (active); in the assay on ACHN renal, 19.6%; in the assay with CAKI-1 renal, 28%; in the assay on A498 renal, 19.8%; with CCRF-CEM leukemia it was 22.5%. Also, the growth in the assay with MOLT-4 leukemia was 5.79% (active).
`C=CC(=O)N1CCC[C@@H](n2nc(-c3ccc(Oc4ccccc4)cc3)c3c(N)ncnc32)C1`: the growth was 72.6% in the assay on HCT-15 colon; 30.1% in the assay on HT29 colon; 19.6% in the assay with SNB-75 CNS; 49.8% with SNB-19 CNS; 48.1% with U251 CNS; 57.2% in the assay on PC-3 prostate. Moreover, the growth in the assay with SK-MEL-5 melanoma is 56.1%; in the assay on UACC-62 melanoma, 20.6%; with LOX IMVI melanoma, 24.3%; in the assay on SK-MEL-28 melanoma it was 79.2%; in the assay with EKVX NSCLC, 52.8%; in the assay with SN12C renal it was 27.2%. Also, the growth in the assay with UO-31 renal was 6.16% (active); in the assay on TK-10 renal, -8.56% (active); with ACHN renal, 23.5%; in the assay on CAKI-1 renal, 32.9%; in the assay with A498 renal, -17.1% (active); in the assay on CCRF-CEM leukemia, 54.8%. In addition, the growth in the assay on MOLT-4 leukemia is 25.3%.
